Counter-ions that a name gives are not always drawn. ± gives the standard deviation of the averaged measurements.
System: Saccharomyces cerevisiae BY4741 SeMeCo community
Test: mean cell size (pixel area) (pixels); higher = larger cells
Conditions: 10 µM; 24 h; SM minimal medium
Outline: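 Drug was acoustically predosed into 384-well plates to a final 10 µM in SM medium, and each well received 70 µl of Saccharomyces cerevisiae BY4741 diluted to OD600 = 0.3 from an overnight preculture at OD600 = 1.0. This four-plasmid fluorescent community carries one fluorescent marker per plasmid, and each plasmid complements one auxotrophy. After 24 h, the cells were fixed with paraformaldehyde and imaged by automated confocal microscopy, and Harmony analysis yielded mean cell pixel area per well. Each value is averaged over 3 replicates. Same SeMeCo high-content imaging drug screen: Selleck FDA-approved drugs at 10 µM, 24 h in SM medium, 384-well plates, 3 replicates.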

Row | Structure (SMILES) | mean cell size
1 | Cc1cc(C)nc(NS(=O)(=O)c2ccc(N)cc2)n1 [Sulfamethazine] | 12.5 ± 0.25
2 | CCCCOc1cc(C(=O)OCCN(CC)CC)ccc1N [Oxybuprocaine HCl] | 12.6 ± 0.3
3 | CCC(C)(C)C(=O)O[C@H]1C[C@@H](C)C=C2C=C[C@H](C)[C@H](CC[C@@H]3C[C@@H](O)CC(=O)O3)[C@H]21 [Simvastatin] | 11.7 ± 0.28
4 | O=C(O)C1=C(CSc2nnnn2CS(=O)(=O)O)CS[C@@H]2[C@H](NC(=O)[C@H](O)c3ccccc3)C(=O)N12 [Cefonicid sodium] | 12.47 ± 0.07
5 | CC(=O)O[C@H]1C[C@@]2(C)[C@@H](C[C@@H](O)[C@H]3[C@@]4(C)CC[C@@H](O)[C@@H](C)[C@@H]4CC[C@@]32C)/C1=C(\CCC=C(C)C)C(=O)O [Fusidate Sodium] | 12.64 ± 0.067
6 | C[C@@H](O)[C@H]1C(=O)N2C(C(=O)O)=C(S[C@@H]3CN[C@H](C(=O)N(C)C)C3)[C@H](C)[C@H]12 [Meropenem Trihydrate] | 12.6 ± 0.27
7 | CC[C@H](C)C(=O)O[C@H]1C[C@H](O)C=C2C=C[C@H](C)[C@H](CC[C@@H](O)C[C@@H](O)CC(=O)O)[C@H]21 [Pravastatin sodium] | 12.3 ± 0.26
8 | Cc1ncc([N+](=O)[O-])n1CC(O)CCl (stereo not given) [Ornidazole] | 12.5 ± 0.26
9 | NC12CC3CC(CC(C3)C1)C2 [Amantadine HCl] | 12.6 ± 0.17
10 | CC1CCc2c(N3CCC(O)CC3)c(F)cc3c(=O)c(C(=O)O)cn1c23 (stereo not given) [Nadifloxacin] | 12.6 ± 0.13
11 | CC1(C)CC[C@]2(C(=O)O)CC[C@]3(C)C(=CC[C@@H]4[C@@]5(C)CC[C@H](O)C(C)(C)[C@@H]5CC[C@]43C)[C@@H]2C1 [Oleanolic Acid] | 12.4 ± 0.22
12 | Nc1ccc(S(=O)(=O)Nc2ncccn2)cc1 [Sodium sulfadiazine] | 12.42 ± 0.059
13 | Cc1ccc(Sc2ccccc2N2CCNCC2)c(C)c1 | 12.22 ± 0.086
14 | CN1[C@@H]2CC[C@H]1C[C@@H](OC(=O)c1c[nH]c3ccccc13)C2 [Tropisetron] | 12.15 ± 0.079
15 | C[C@](N)(Cc1ccc(O)c(O)c1)C(=O)O [Methyldopa] | 12.3 ± 0.034
16 | Cc1c(OCC(F)(F)F)ccnc1C[S+]([O-])c1nc2ccccc2[nH]1 (stereo not given) [Lansoprazole] | 12.5 ± 0.14
17 | CCN(CC)CCOC(=O)c1ccc(N)cc1 [Procaine HCl] | 12.5 ± 0.25
18 | O=C1CN(/N=C/c2ccc(-c3ccc([N+](=O)[O-])cc3)o2)C(=O)N1 [Dantrolene sodium] | 12.4 ± 0.18
19 | COCCCOc1ccnc(C[S+]([O-])c2nc3ccccc3[nH]2)c1C (stereo not given) [Rebeprazole sodium] | 12.5 ± 0.13
20 | CCC(=O)NS(=O)(=O)c1ccc(-c2c(-c3ccccc3)noc2C)cc1 [Parecoxib] | 12.6 ± 0.088

Row | Structure (SMILES) | mean cell size
21 | CN1CCN(CCCN2c3ccccc3Sc3ccc(Cl)cc32)CC1 [Prochlorperazine dimaleate salt] | 12.4 ± 0.15
22 | CO/N=C(\C(=O)N[C@@H]1C(=O)N2C(C(=O)O)=C(CSC(=O)c3ccco3)CS[C@H]12)c1csc(N)n1 [Ceftiofur HCl] | 12.54 ± 0.051
23 | CCn1cc(C(=O)O)c(=O)c2cnc(N3CCNCC3)nc21 [Pipemidic acid] | 12 ± 0.14
24 | COc1ccc2c(c1)C(=O)N(CCc1ccc(S(=O)(=O)NC(=O)NC3CCCCC3)cc1)C(=O)C2(C)C [Gliquidone] | 12.5 ± 0.12
25 | O=C(O)CCc1nc(-c2ccccc2)c(-c2ccccc2)o1 [Oxaprozin] | 13 ± 0.46
26 | Nc1nc(=O)[nH]cc1F [Flucytosine] | 13.9 ± 0.19
27 | CN(C)CCC=C1c2ccccc2C=Cc2ccccc21 [Cyclobenzaprine HCl] | 12.59 ± 0.046
28 | CO[C@@H]1[C@H](OC(=O)/C=C/C=C/C=C/C=C/C(=O)O)CC[C@]2(CO2)[C@H]1[C@@]1(C)O[C@@H]1CC=C(C)C [Fumagillin] | 12.24 ± 0.059
29 | Clc1ccc(COC(Cn2ccnc2)c2ccc(Cl)cc2Cl)cc1 (stereo not given) [Econazole] | 11.9 ± 0.17
30 | CC1=C(C(=O)O)N2C(=O)[C@@H](NC(=O)[C@H](N)c3ccccc3)[C@H]2SC1 [Cephalexin] | 12 ± 0.24
31 | COc1ccc(NS(=O)(=O)c2ccc(N)cc2)nn1 [Sulfamethoxypyridazine] | 12.2 ± 0.35
32 | CC[C@H]1OC(=O)[C@H](C)[C@@H](O[C@H]2C[C@@](C)(OC)[C@@H](O)[C@H](C)O2)[C@H](C)[C@@H](O[C@@H]2O[C@H](C)C[C@H](N(C)C)[C@H]2O)[C@](C)(O)C[C@@H](C)[C@@H]2N[C@@H](COCCOC)O[C@H]([C@H]2C)[C@]1(C)O [Dirithromycin] | 12.3 ± 0.27
33 | CCCOc1ccc(C(=O)OCCN(CC)CC)cc1N [Proparacaine HCl] | 12.56 ± 0.068
34 | CCCCN(CCCC)CC(O)c1cc(Cl)cc2c1-c1ccc(Cl)cc1/C2=C/c1ccc(Cl)cc1 (stereo not given) [Lumefantrine] | 12.4 ± 0.14
35 | CC1=C(CC(=O)O)c2cc(F)ccc2/C1=C\c1ccc([S+](C)[O-])cc1 (stereo not given) [Sulindac] | 12.4 ± 0.21
36 | Cc1c(S(=O)(=O)O)oc2c1C(=O)C(=O)c1c-2ccc2c1CCCC2(C)C [Tanshinone IIA sulfonate (sodium)] | 11.85 ± 0.095
37 | COc1cc([C@@H]2c3cc4c(cc3[C@@H](O[C@@H]3O[C@@H]5CO[C@@H](c6cccs6)O[C@H]5[C@H](O)[C@H]3O)[C@H]3COC(=O)[C@H]23)OCO4)cc(OC)c1O [Teniposide] | 12.5 ± 0.04
38 | Nc1c(CC(=O)O)cccc1C(=O)c1ccccc1 [Amfenac Sodium Monohydrate] | 12.78 ± 0.078
39 | CO/N=C(\C(=O)N[C@@H]1C(=O)N2C(C(=O)O)=C(CSc3nc(=O)c(O)nn3C)CS[C@H]12)c1csc(N)n1 [Ceftriaxone Sodium Trihydrate] | 12.23 ± 0.09
40 | CN(C)[C@@H]1C(O)=C(C(N)=O)C(=O)[C@@]2(O)C(O)=C3C(=O)c4c(O)cccc4[C@@](C)(O)[C@H]3[C@H](O)[C@@H]12 [Oxytetracycline Dihydrate] | 12.6 ± 0.18
